Results taken from PubChem BioAssay (NCATS).
Inconclusive results are not listed. The source made the active and inactive calls. Calls come from the whole dose curve; as a rule, active = well fitted inhibition curve with a large enough effect; inconclusive = small, poorly fitted or top-dose-only effect; inactive = flat fitted curve, though single readings scatter.

How the values were obtained:
Experiment in all cases: qHTS profiling for inhibitors of Plasmodium falciparum proliferation (AID 504749); note: nearly all actives have a fitted effect of over 60% in size
Settings in all cases: P. falciparum in erythrocytes, SYBR Green DNA, 72 h; series mostly up to 28.7 µM
[1] = test system: 3D7
Procedure, shortened: (§1)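 Readout was DNA-dye fluorescence from lysed cultures, ex 485/em 535 nm. Parasitized red cells had grown 72 h with compound; data scaled between 0.29 uM artemisinin and DMSO wells and corrected using vehicle-only plates.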

[2] = test system: 7G8
Procedure, shortened: as §1

[3] = test system: AS120
Procedure, shortened: as §1

[4] = test system: ATS189
Procedure, shortened: as §1

[5] = test system: CP185
Procedure, shortened: as §1

[6] = test system: CP191
Procedure, shortened: as §1

[7] = test system: CP194
Procedure, shortened: as §1

[8] = test system: CP201
Procedure, shortened: as §1

[9] = test system: CP237
Procedure, shortened: as §1

[10] = test system: CP238
Procedure, shortened: as §1

[11] = test system: CP247
Procedure, shortened: as §1

[12] = test system: CP286
Procedure, shortened: as §1

[13] = test system: CP305
Procedure, shortened: as §1

[14] = test system: DIV30
Procedure, shortened: as §1

[15] = test system: Dd2
Procedure, shortened: as §1

[16] = test system: HB3
Procedure, shortened: as §1

[17] = test system: P94_40
Procedure, shortened: as §1

[18] = test system: PC49
Procedure, shortened: as §1

[19] = test system: TAB109
Procedure, shortened: as §1

[20] = test system: TAB113
Procedure, shortened: as §1

Measured: Potency

CC(=O)[C@H]1CC[C@H]2C3CC=C4C[C@@H](O)CC[C@]4(C)C3CC[C@]12C (stereo not given in full)
inactive: all assays above

C/C=C1\C2C=C(C)CC1(N)c1ccc(=O)[nH]c1C2 (stereo not given)
inactive: all assays above
